Data taken from the supplement of paper PMC6555819.

Columns and labels:
Test in all cases: PBM binding z-score (relative to random genomic background probes); higher = stronger binding; sequences stand for … in GC…GCGATTGACAGCGTAGAATGAAGG
[1] = test system: FXR:RXRa (NR concentration 270 nM, RXRa partner concentration 90 nM)
In short: (§1)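 Antibodies against each partner of ligand-free nuclear receptor dimers (one per run) detected binding on custom Agilent 4×180K protein-binding microarrays after 1 h incubation. The double-stranded probes had 34-nt variable regions carrying direct-repeat seeds, single-nucleotide variants, half-site ablations and random human genomic background sequences. Binding z-scores, from regression-normalized fluorescence, use the random background probes as reference.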

[2] = test system: LXRa:RXRa (NR concentration 270 nM, RXRa partner concentration 90 nM)
In short: as §1

[3] = test system: LXRa homodimer (NR concentration 270 nM)
In short: as §1

[4] = test system: LXRb:RXRa (NR concentration 270 nM, RXRa partner concentration 90 nM)
In short: as §1

[5] = test system: LXRb homodimer (NR concentration 270 nM)
In short: as §1

[6] = test system: PPARa:RXRa (NR concentration 270 nM, RXRa partner concentration 90 nM)
In short: as §1

[7] = test system: PPARg:RXRa (NR concentration 180 nM, RXRa partner concentration 90 nM)
In short: as §1

[8] = test system: PPARg:RXRa 270nM:90nM, anti-RXR (NR concentration 270 nM, RXRa partner concentration 90 nM)
In short: as §1

[9] = test system: PPARg:RXRa 30nM:10nM, anti-RXR (NR concentration 30 nM, RXRa partner concentration 10 nM)
In short: as §1

[10] = test system: PPARg:RXRa 90nM:30nM, anti-RXR (NR concentration 90 nM, RXRa partner concentration 30 nM)
In short: as §1

[11] = test system: PPARg:RXRa DBDmut IVT, anti-RXR (DBD mutation: RXRa K156A/R161A, NR concentration 270 nM, RXRa partner concentration 90 nM)
In short: as §1

[12] = test system: PPARg:RXRa IVT, anti-PPARg (NR concentration 270 nM, RXRa partner concentration 90 nM)
In short: as §1

[13] = test system: PPARg DBDmut:RXRa IVT, anti-PPARg (DBD mutation: PPARg1 K132A/R137A, NR concentration 270 nM, RXRa partner concentration 90 nM)
In short: as §1

[14] = test system: PPARg DBDmut IVT, anti-PPARg (DBD mutation: PPARg1 K132A/R137A, NR concentration 270 nM)
In short: as §1

[15] = test system: PPARg homodimer (NR concentration 180 nM)
In short: as §1

[16] = test system: PXR:RXRa (NR concentration 270 nM, RXRa partner concentration 90 nM)
In short: as §1

[17] = test system: PXR homodimer (NR concentration 270 nM)
In short: as §1

[18] = test system: RARa:RXR (NR concentration 270 nM, RXRa partner concentration 90 nM)
In short: as §1

[19] = test system: RARa homodimer (NR concentration 270 nM)
In short: as §1

[20] = test system: RARb:RXRa (NR concentration 270 nM, RXRa partner concentration 90 nM)
In short: as §1

Sequence | PBM binding z-score [1] | PBM binding z-score [2] | PBM binding z-score [3] | PBM binding z-score [4] | PBM binding z-score [5] | PBM binding z-score [6] | PBM binding z-score [7] | PBM binding z-score [8] | PBM binding z-score [9] | PBM binding z-score [10] | PBM binding z-score [11] | PBM binding z-score [12] | PBM binding z-score [13] | PBM binding z-score [14] | PBM binding z-score [15] | PBM binding z-score [16] | PBM binding z-score [17] | PBM binding z-score [18] | PBM binding z-score [19] | PBM binding z-score [20]
GCTAGCAGGCCATCTGGGTCACTCAATGACGGGC | 0.0876 | -0.178 | -0.882 | -0.232 | -0.896 | 1.7 | 1.31 | 1.36 | -0.319 | 0.57 | 3 | 3.48 | -0.603 | -1.04 | 0.0368 | 0.27 | -0.407 | 0.713 | -0.51 | 1.67
ATCGATAGGTCGACGAGGTGAGTATACACCGTTT | 0.682 | 0.624 | -0.525 | 0.484 | 0.0439 | 1.69 | 1.15 | 0.567 | 0.467 | 0.349 | -0.138 | 0.962 | 0.958 | -0.138 | 0.219 | 0.735 | 0.0845 | 1.6 | 0.235 | 1.65
CCTACTGGACCATTCAGAGGTCATTGATCATATG | 3.05 | 4.64 | 6.93 | 3.96 | 1.41 | 3.7 | 0.988 | 2.16 | 0.466 | 1.38 | 2.24 | 1.98 | 0.483 | 0.13 | 3.36 | 4.92 | 3.43 | 4.69 | 1.66 | 2.8
CATATTAGTTGACCATAAGGGCAACCGAAGCTCG | 1.05 | 0.784 | 0.591 | 0.601 | 0.928 | 0.55 | 0.779 | 0.866 | 0.713 | 0.78 | 0.59 | 1.02 | 1.7 | 1.43 | 1.42 | 0.825 | 0.678 | 1.19 | 1.93 | 1.8
CAAACTAAGTCAAGGTCAAAGTCGGTTTGTGCCA | 4.9 | 5.29 | 5.4 | 4.15 | 1.52 | 4.7 | 2.82 | 3.64 | 1.62 | 2.78 | 2.53 | 3.35 | 0.787 | 0.588 | 2.93 | 4.73 | 2.29 | 4.9 | 1.46 | 4.13
TAGCCTTGGTCATGGGCCAGTATACCACGCGAAC | -0.772 | -0.685 | -0.571 | -0.54 | -1.16 | -0.311 | 0.351 | -0.0225 | -0.592 | -0.107 | -1.28 | 0.113 | -0.568 | -0.717 | -0.713 | -0.329 | -0.952 | -0.342 | -1.21 | 0.734
CTGAGTAGGTTATGGGGCATTCAGGCAACGGTGA | 0.204 | 0.0795 | 0.0598 | 0.763 | -0.118 | 2.8 | 4.62 | 5.02 | 3.08 | 5.01 | 4.73 | 4.47 | 0.603 | -0.059 | 0.463 | 0.0232 | 0.0116 | 0.559 | -0.472 | 0.942
CAGCCTAGATCAGGGCCAGTATAGGAGGAACGTT | -0.83 | -0.998 | -0.438 | -1.08 | -1.15 | -0.772 | 0.274 | -0.997 | -0.386 | -0.789 | -0.475 | -0.568 | -0.718 | -0.931 | -0.197 | -0.797 | -0.456 | -0.741 | -0.525 | -0.399
GGAACAAGGGCAAGTTGATAGCAGAGTTTGATGG | 0.62 | 0.417 | 0.0737 | 0.264 | -0.0748 | 0.929 | 1.04 | 0.726 | 0.251 | 0.632 | 2.92 | 1.97 | -0.205 | -0.563 | 0.831 | 0.589 | 1.08 | 0.364 | 0.91 | 2.71
AGTACAGGGTCATCGTAGGCCAGAGTACGCACAG | 7.3 | 5.7 | 0.868 | 4.07 | 1.05 | 5.87 | 6.41 | 5.7 | 2.18 | 4.41 | 1.41 | 3.74 | 2.14 | 0.916 | 3.28 | 4.88 | 0.894 | 5.21 | 0.349 | 4.46
TGTCAAAGTTCGAAGGTAACGTAAGTATCCACAC | 1.54 | 1.56 | 0.166 | 1.27 | -0.175 | 2.58 | 4.57 | 5 | 2.28 | 4.19 | -0.516 | 2.26 | 1.29 | 0.86 | 0.387 | 1.64 | 0.292 | 2.13 | 0.23 | 2.34
TTACCAAGATGAGCTGAGGTCGTTGATCCAACTC | 0.71 | 0.408 | 0.0791 | 0.458 | -0.782 | 0.853 | 0.0458 | 0.511 | 0.543 | 0.66 | 0.238 | 0.101 | -0.000343 | -0.456 | 0.0396 | 1.87 | 0.628 | 1.35 | -0.33 | 0.279
GCTATTAGTTGAAAGGGCAACCGTATGATTCTCG | 0.693 | 0.878 | 0.327 | 1.1 | -0.2 | 2.2 | 2.64 | 4.69 | 2.25 | 4.37 | 0.503 | 1.17 | 0.375 | 0.271 | 1.91 | 1 | 0.322 | 1.49 | 0.819 | 2.11
TCGAGTTGGTTAGTCGGGGCATTCAGCCAACATA | 0.0149 | -0.0453 | -0.453 | 0.513 | -0.685 | 0.218 | -0.686 | 0.5 | 1.2 | 0.81 | 0.597 | 0.172 | -0.755 | -0.529 | -0.2 | 0.148 | 0.163 | 0.142 | -0.783 | 0.122
AAATGTAGGTTATCGGGTCATTCAGTTTGCGCAT | 3.38 | 3.09 | 1.81 | 2.9 | 0.806 | 5.21 | 7.59 | 6.43 | 4.76 | 6.15 | 8.08 | 7.95 | 2.76 | 1.48 | 3 | 3.87 | 7.01 | 3.72 | 1.36 | 2.68
GTACCACGGTGAATAGGTCGTTGATGAGTAGGCG | -0.0112 | -0.00221 | -0.237 | -0.365 | -0.842 | 0.664 | 0.525 | 0.597 | -0.227 | 0.557 | -0.0107 | 0.889 | -0.572 | -0.695 | 0.25 | 0.0182 | -0.47 | 0.233 | -0.371 | 0.587
CCTTACGGGGCACTGACAGGTTATAGCATTTGGA | -0.345 | 0.0473 | -0.267 | 0.0491 | -0.831 | 0.455 | 0.465 | -0.156 | -0.0268 | -0.232 | 1.49 | 0.641 | -0.296 | -0.753 | 0.227 | -0.0592 | -0.274 | 0.21 | 0.0601 | 1.03
CGTCAAAGTTCAACTAAGGTAAGGTAAAGCACGC | 7.07 | 6.11 | 4.02 | 3.87 | 1.73 | 5.14 | 5.27 | 5.34 | 2.26 | 4.31 | 0.313 | 2.23 | 0.694 | 0.769 | 2.56 | 5.25 | 3.24 | 4.42 | 1.63 | 5.2
